Hits are enriched below; roughly 10% of the tested compounds scored in any of these assays.
HEK cytotox: HEK 293 cell cytotoxicity. HEK 293 viability, ATP luminescence (CellTiter-Glo), 48-72 h. Potency, µM (titrated, usually from 115 µM), actives largely listed as inhibitors. 94,000 tested, 6.6% active; also: nearly all actives have a fitted effect of over 60% in size
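HEK 293 cells seeded at 250 cells/well were exposed to compound for 48 or 72 hr at 37 degree Celsius. Viability taken as ATP content by CellTiter-Glo luminescence.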
NPR1 antag: blocks ANP-stimulated signaling of human Npr1 receptor | P16066 | HEK293 hNpr1 GloSensor cGMP, ANP-stimulated luminescence | Potency, µM (highest dose often 46.3 µM), most hits filed as inhibitors | 76,000 tested, 1.6% active | AID 1347048; calls by dose curve; also: nearly all actives have a fitted effect of over 60% in size
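Compound pre-incubated 30 min at room temperature on GloSensor-loaded HEK293 cells stably carrying hNpr1 and the pGS-40F cGMP biosensor. Stimulation uses hNppA at 0.1 nM final; luminescence is taken at baseline and 20 min post-agonist.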
Luciferase inh: inhibitors of firefly (Photinus pyralis) luciferase; P08659; purified P. pyralis luciferase, luminescence, biochemical; Potency, µM (titrated, usually from 115 µM), most hits filed as inhibitors; 76,000 tested, 2.5% active; AID 1347043; also: nearly all actives have a fitted effect of over 65% in size
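Biochemical qHTS: compound (6-point titration) added to 10uM D-luciferin plus 10uM ATP in Tris acetate pH 7.5 buffer with Mg, Tween-20 and BSA, then purified enzyme at 10nM; light output imaged.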
3T3 cytotox: NIH 3T3 cell cytotoxicity | NIH 3T3 viability, CellTiter-Glo ATP luminescence, 48-72 h | Potency, µM (top dose mostly 96.7 µM), most hits filed as inhibitors | 94,000 tested, 4.3% active; also: nearly all actives have a fitted effect of over 55% in size
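Mouse fibroblast NIH 3T3 cells, 400 per well, received compound via pintool and were incubated for 48 or 72 hr prior to CellTiter-Glo ATP luminescence measurement.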
GPT2 inh: inhibitors of human GPT2 alanine aminotransferase; Recombinant GPT2, coupled pyruvate oxidase/HRP Amplex Red fluorescence; Potency, µM (top dose mostly 57.7 µM), usual class: inhibitors; 100,000 tested, 0.25% active; Q8TD30; also: nearly all actives have a fitted effect of over 60% in size
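GPT2 10ng/uL, a-KG 250uM, L-Ala 2mM, HEPES pH7.5 + 0.0001% Tween; 30 min RT. Then Amplex mix (PO/HRP/ThPP), 30 min RT dark, fluorescence. AOA 50uM used as positive control.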
Of the large screens only hits and unclear results are named; the others gave an inactive call. Unless noted, calls follow the shape of the dose curve; as a rule, active = well fitted curve in the direction sought with a large enough effect; inconclusive = small, poorly fitted or top-dose-only effect, or another doubt; inactive = no such curve, though single readings can be large; an effect the other way counts as inactive or inconclusive.

COc1ccc(Cl)cc1NC(=O)Cn1c(N(C)Cc2ccccc2)nc(C)cc1=O	HEK cytotox inconclusive, 3T3 cytotox inconclusive
O=C(Cc1ccsc1)N1CC(Oc2ccccc2-c2nc(-c3ccccc3)no2)C1	HEK cytotox inconclusive, Luciferase inh inconclusive, 3T3 cytotox 35µM
O=C(NCc1ccccc1Cl)C1CCCN1Cc1ccc(-c2cncnc2)cc1 (centres undefined)	HEK cytotox inconclusive, 3T3 cytotox inconclusive (no result: NPR1 antag, Luciferase inh)
Cc1ccc(C2Cn3nnc(C(=O)N4CCC(C(=O)NCCC5=CCCCC5)CC4)c3CO2)cc1 (centres undefined)	Luciferase inh 10µM
COCCN1Cc2ccc(Nc3cccnc3)nc2C(C)(C(=O)Nc2ccccc2C)C1 (centres undefined)	HEK cytotox inconclusive, Luciferase inh 63µM, 3T3 cytotox inconclusive
O=C(NCC(=O)N1CCCCC1)c1cccc(-c2ccc(C(F)(F)F)cc2)c1	HEK cytotox inconclusive, 3T3 cytotox inconclusive (no result: NPR1 antag, Luciferase inh)
O=c1c2c(CO)c(-c3ccc(F)cc3)nn2ccn1Cc1cc(=O)n2ccccc2n1	none
COc1ccc(-c2noc(-c3nc(-c4ccc(OC)c(OC)c4)no3)n2)cc1OC	none
O=c1[nH]c(C2CCN(Cc3ccc(Cl)cc3)CC2)nc2ccc(F)cc12	none
CN1C[C@@H](F)[C@@H](OCc2nc3ccc(C(F)(F)F)cc3[nH]2)C1	Luciferase inh 50µM, 3T3 cytotox inconclusive
CN1CCN(C(=O)CC2CCCN(c3cnn(CC4CC4)c(=O)c3)C2)CC1 (centres undefined)	none
CCn1ccc(C(=O)N2CCC(Oc3ccccc3-c3nc(C)no3)C2)n1 (centres undefined)	none
O=C1CC(c2ccccc2)N(C(=O)CNC(=O)c2nccc3ccccc23)CCCCCCN1 (centres undefined)	HEK cytotox inconclusive, 3T3 cytotox inconclusive
O=C(c1ccc2c(c1)OCO2)N1CCC2(CC1)NC(=O)N(c1cccc(F)c1)N2	HEK cytotox inconclusive, 3T3 cytotox inconclusive
O=C(C1CCCN(Cc2cccc(-c3ccsc3)c2)C1)N1CCN(Cc2ccccc2)CC1 (centres undefined)	HEK cytotox 40µM, 3T3 cytotox 40µM (no result: NPR1 antag, Luciferase inh, GPT2 inh)
CCOc1ccc(NC(=O)Cn2c(C)ccc(NC(=O)Nc3cccc(C)c3)c2=O)cc1	HEK cytotox 40µM, Luciferase inh inconclusive, 3T3 cytotox 28µM
O=C(CC1CCCN(c2cnn(CC3CC3)c(=O)c2)C1)N1CCN(c2ccccc2)CC1 (centres undefined)	HEK cytotox 50.1µM, NPR1 antag inconclusive, 3T3 cytotox inconclusive
C[C@@]1(O)CCN(Cc2ccccc2F)C[C@H]1N1CCCC1	HEK cytotox inconclusive
COCCn1ccc2c(C3=CCOCC3)nc(-c3cccc(CO)c3)cc21	HEK cytotox inconclusive, 3T3 cytotox 13µM
COc1ccc(CN2CCN(c3nc(C)ccc3C#N)CC2CCO)cc1C (centres undefined)	HEK cytotox 50.1µM, 3T3 cytotox inconclusive
COc1ccc(C(=O)N2CCC3(CC2)N=C(c2ccccc2)NO3)cc1F	none
O=C(c1ccco1)N1CC(Oc2ccccc2-c2nc(C3CC3)no2)C1	HEK cytotox inconclusive, 3T3 cytotox inconclusive (no result: NPR1 antag, Luciferase inh)
COCCNC(=O)[C@@H]1C[C@@H](O)CN1C1CCN(C(=O)c2cccs2)CC1	none
O=C(c1ccc(Cl)cc1)N1CCC(Cc2nc(-c3cnccn3)no2)CC1	HEK cytotox inconclusive, NPR1 antag inconclusive, 3T3 cytotox 25µM, GPT2 inh inconclusive
O=C(c1cccc(Cl)c1)N1CCN(Cc2ccccc2-c2ccccc2F)CC1	HEK cytotox inconclusive, 3T3 cytotox 45µM (no result: NPR1 antag, Luciferase inh)
COc1ccc(-c2cc(N3CCN(C(=O)c4ccc(C)cc4C)CC3)n[nH]2)cc1	HEK cytotox 40µM, NPR1 antag inconclusive, 3T3 cytotox inconclusive
Cc1noc(C)c1-c1cc2cc(C(C)C)oc2c(NC2CCOCC2)n1	HEK cytotox 100µM, 3T3 cytotox inconclusive
COc1cccc(-c2cc(C3CCN(C(=O)Nc4ccc(F)cc4F)CC3)[nH]n2)c1	HEK cytotox inconclusive, 3T3 cytotox inconclusive
CC(C)(C)C(=O)N1CCc2nc(C3CC3)nc(-c3ccc(Cl)cc3)c2C1	HEK cytotox inconclusive
O=C(c1nnc(CNC2CCOCC2)n1Cc1ccccc1)N1CCC[C@@H]1c1ccc(Br)cc1	3T3 cytotox inconclusive

Screening data deposited in PubChem BioAssay by National Center for Advancing Translational Sciences (NCATS).
